Laboratory results from PubChem BioAssay AID1159580 (chemical genetic matrix, 2015).
Hit rate of the full screen: of about 5,500 compounds, about 2,000 (36%) were called active. About 18% were inconclusive and are not listed. No stated cut-off is given here; in the data, active means normalized growth mostly below about 0.91 (no sharp cut-off); inconclusive means no clear call, values can overlap the other calls; inactive means mostly above about 0.92. The list shows a part of the results.

Assay: chemical genetic growth profiling, strain panel (AID 1159580);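 further: tested at 20 µM; growth read once vehicle control cultures reached saturation at 30 °C; 1 = growth at the plate median or of vehicle wells; lower values mean less growth of the strain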
Details: growth OD
[1] = S. cerevisiae deletion strains, locus YDL101C, strain DUN1, active compounds read low
[2] = S. cerevisiae deletion strains, locus YHR030C, strain SLT2, active compounds read low
[3] = S. cerevisiae deletion strains, locus YJL095W, strain BCK1, active compounds read low
[4] = S. cerevisiae deletion strains, locus YOR061W, strain CKA2, active compounds read low

Measured: normalized growth

CC(C)(C)c1ccc(C(=O)NNC(=S)Nc2ccc(Cl)cc2)cc1
active: [2] 0.731 | S. cerevisiae deletion strains, locus YPL256C, strain CLN2, active compounds read low 0.839
inactive: S. cerevisiae deletion strains, locus YAR019C, strain CDC15, active compounds read low 0.958 | S. cerevisiae deletion strains, locus YBL105C, strain PKC1, active compounds read low 0.978 | S. cerevisiae deletion strains, locus YBR135W, strain CKS1, active compounds read low 0.972 | S. cerevisiae deletion strains, locus YBR136W, strain MEC1, active compounds read low 0.974 | S. cerevisiae deletion strains, locus YBR160W, strain CDC28, active compounds read low 0.965 | S. cerevisiae deletion strains, locus YDL017W, strain CDC7, active compounds read low 0.983 | S. cerevisiae deletion strains, locus YDL028C, strain MPS1, active compounds read low 0.936 | [1] 0.978 | S. cerevisiae deletion strains, locus YDL108W, strain KIN28, active compounds read low 0.96 | S. cerevisiae deletion strains, locus YDL132W, strain cdc53, active compounds read low 0.971 | S. cerevisiae deletion strains, locus YDL214C, strain PRR2, active compounds read low 0.932 | S. cerevisiae deletion strains, locus YDR052C, strain DBF4, active compounds read low 0.986 | S. cerevisiae deletion strains, locus YDR054C, strain cdc34, active compounds read low 0.968 | S. cerevisiae deletion strains, locus YDR226W, strain ADK1, active compounds read low 0.954 | S. cerevisiae deletion strains, locus YDR477W, strain SNF1, active compounds read low 0.931 | S. cerevisiae deletion strains, locus YER123W, strain YCK3, active compounds read low 0.895 | S. cerevisiae deletion strains, locus YER133W, strain GLC7, active compounds read low 0.949 | S. cerevisiae deletion strains, locus YFL009W, strain cdc4, active compounds read low 0.937 | S. cerevisiae deletion strains, locus YFL029C, strain CAK1, active compounds read low 0.96 | S. cerevisiae deletion strains, locus YFR003C, strain YPI1, active compounds read low 0.98 | S. cerevisiae deletion strains, locus YFR019W, strain FAB1, active compounds read low 0.98 | S. cerevisiae deletion strains, locus YFR028C, strain CDC14, active compounds read low 0.957 | S. cerevisiae deletion strains, locus YGR040W, strain KSS1, active compounds read low 0.939 | S. cerevisiae deletion strains, locus YGR052W, strain FMP48, active compounds read low 0.974 | S. cerevisiae deletion strains, locus YGR092W, strain DBF2, active compounds read low 0.862 | S. cerevisiae deletion strains, locus YHR079C, strain IRE1, active compounds read low 0.916 | S. cerevisiae deletion strains, locus YHR082C, strain KSP1, active compounds read low 0.984 | S. cerevisiae deletion strains, locus YHR205W, strain SCH9, active compounds read low 0.904 | S. cerevisiae deletion strains, locus YIL147C, strain SLN1, active compounds read low 0.973 | [3] 0.898 | S. cerevisiae deletion strains, locus YJL128C, strain PBS2, active compounds read low 0.93 | S. cerevisiae deletion strains, locus YJL157C, strain FAR1, active compounds read low 0.953 | S. cerevisiae deletion strains, locus YJR016C, strain ILV3, active compounds read low 0.986 | S. cerevisiae deletion strains, locus YJR066W, strain TOR1 (second series), active compounds read low 0.845 | S. cerevisiae deletion strains, locus YJR066W, strain TOR1, active compounds read low 0.903 | S. cerevisiae deletion strains, locus YKL048C, strain ELM1, active compounds read low 0.996 | S. cerevisiae deletion strains, locus YKL067W, strain YNK1, active compounds read low 0.909 | S. cerevisiae deletion strains, locus YKL101W, strain HSL1, active compounds read low 0.91 | S. cerevisiae deletion strains, locus YKL193C, strain SDS22, active compounds read low 0.97 | S. cerevisiae deletion strains, locus YKL203C, strain TOR2, active compounds read low 1.01 | S. cerevisiae deletion strains, locus YLR113W, strain HOG1, active compounds read low 0.878 | S. cerevisiae deletion strains, locus YLR133W, strain CKI1, active compounds read low 0.938 | S. cerevisiae deletion strains, locus YLR403W, strain SFP1, active compounds read low 0.96 | S. cerevisiae deletion strains, locus YML070W, strain DAK1, active compounds read low 0.921 | S. cerevisiae deletion strains, locus YMR001C, strain CDC5, active compounds read low 0.953 | S. cerevisiae deletion strains, locus YMR205C, strain PFK2 (second series), active compounds read low 0.933 | S. cerevisiae deletion strains, locus YMR277W, strain FCP1, active compounds read low 0.949 | S. cerevisiae deletion strains, locus YNL006W, strain LST8, active compounds read low 0.981 | S. cerevisiae deletion strains, locus YNL020C, strain ARK1, active compounds read low 0.933 | S. cerevisiae deletion strains, locus YNL161W, strain CBK1, active compounds read low 0.986 | S. cerevisiae deletion strains, locus YNL183C, strain NPR1, active compounds read low 0.962 | S. cerevisiae deletion strains, locus YNL207W, strain RIO2, active compounds read low 0.971 | S. cerevisiae deletion strains, locus YNL222W, strain SSU72, active compounds read low 0.976 | S. cerevisiae deletion strains, locus YNL307C, strain MCK1 (second series), active compounds read low 0.896 | S. cerevisiae deletion strains, locus YOL078W, strain AVO1, active compounds read low 0.97 | S. cerevisiae deletion strains, locus YOL136C, strain PFK27, active compounds read low 0.919 | [4] 0.969 | S. cerevisiae deletion strains, locus YOR119C, strain RIO1, active compounds read low 0.964 | S. cerevisiae deletion strains, locus YOR231W, strain MKK1, active compounds read low 0.916 | S. cerevisiae deletion strains, locus YOR329C, strain SCD5, active compounds read low 0.983 | S. cerevisiae deletion strains, locus YPL031C, strain PHO85, active compounds read low 0.927 | S. cerevisiae deletion strains, locus YPL153C, strain RAD53, active compounds read low 0.873 | S. cerevisiae deletion strains, locus YPL204W, strain HRR25, active compounds read low 0.907 | S. cerevisiae deletion strains, locus YPL209C, strain IPL1, active compounds read low 0.968 | S. cerevisiae deletion strains, locus YPR025C, strain CCL1, active compounds read low 0.979 | S. cerevisiae deletion strains, locus YPR106W, strain ISR1, active compounds read low 0.984 | S. cerevisiae deletion strains, locus YPR111W, strain DBF20, active compounds read low 0.927 | S. cerevisiae deletion strains, strain NNK1, active compounds read low 0.997 | S. cerevisiae deletion strains, strain TSCII, active compounds read low 0.974

CC(N)C(O)c1ccc(O)c(O)c1 (configuration not stated)
inactive: S. cerevisiae deletion strains, locus YAL013W, strain DEP1, active compounds read low 1 | S. cerevisiae deletion strains, locus YBR021W, strain FUR4, active compounds read low 0.982 | S. cerevisiae deletion strains, locus YBR229C, strain ROT2, active compounds read low 0.98 | S. cerevisiae deletion strains, locus YCL029C, strain bik1, active compounds read low 0.981 | S. cerevisiae deletion strains, locus YDL035C, strain GPR1, active compounds read low 0.988 | S. cerevisiae deletion strains, locus YDL074C, strain BRE1, active compounds read low 1.02 | [1] 0.998 | S. cerevisiae deletion strains, locus YDL134C, strain PPH21, active compounds read low 1.01 | S. cerevisiae deletion strains, locus YDL185W, strain tfp1, active compounds read low 0.977 | S. cerevisiae deletion strains, locus YDL192W, strain arf1, active compounds read low 0.973 | S. cerevisiae deletion strains, locus YDR101C, strain arx1, active compounds read low 0.992 | S. cerevisiae deletion strains, locus YDR150W, strain NUM1, active compounds read low 0.999 | S. cerevisiae deletion strains, locus YDR162C, strain NBP2, active compounds read low 1.04 | S. cerevisiae deletion strains, locus YDR318W, strain mcm21, active compounds read low 0.979 | S. cerevisiae deletion strains, locus YDR388W, active compounds read low 0.98 | S. cerevisiae deletion strains, locus YDR502C, strain sam2, active compounds read low 0.999 | S. cerevisiae deletion strains, locus YEL061C, strain CIN8, active compounds read low 0.998 | S. cerevisiae deletion strains, locus YER110C, active compounds read low 0.97 | S. cerevisiae deletion strains, locus YER155C, strain BEM2, active compounds read low 0.994 | S. cerevisiae deletion strains, locus YER167W, strain BCK2, active compounds read low 0.98 | S. cerevisiae deletion strains, locus YGL078C, strain dbp3, active compounds read low 0.994 | S. cerevisiae deletion strains, locus YGL086W, strain mad1, active compounds read low 0.98 | S. cerevisiae deletion strains, locus YGL248W, strain PDE1, active compounds read low 0.991 | S. cerevisiae deletion strains, locus YGR078C, strain PAC10, active compounds read low 1.02 | S. cerevisiae deletion strains, locus YGR135W, strain pre9, active compounds read low 1.01 | S. cerevisiae deletion strains, locus YGR229C, strain SMI1, active compounds read low 1.02 | S. cerevisiae deletion strains, locus YGR252W, strain gcn5, active compounds read low 0.901 | [2] 0.99 | S. cerevisiae deletion strains, locus YHR079C, strain IRE1 (second series), active compounds read low 0.976 | S. cerevisiae deletion strains, locus YHR094C, strain hxt1, active compounds read low 0.988 | S. cerevisiae deletion strains, locus YHR129C, strain ARP1, active compounds read low 0.997 | S. cerevisiae deletion strains, locus YHR200W, strain rpn10, active compounds read low 0.971 | S. cerevisiae deletion strains, locus YIL066C, strain RNR3, active compounds read low 0.986 | S. cerevisiae deletion strains, locus YIL073C, strain SPO22, active compounds read low 0.958 | S. cerevisiae deletion strains, locus YIL125W, strain kgd1, active compounds read low 0.988 | S. cerevisiae deletion strains, locus YIR030C, strain dcg1, active compounds read low 0.993 | [3] 1.02 | S. cerevisiae deletion strains, locus YJL134W, strain LCB3, active compounds read low 0.993 | S. cerevisiae deletion strains, locus YJL168C, strain set2, active compounds read low 0.984 | S. cerevisiae deletion strains, locus YJL187C, strain SWE1 (second series), active compounds read low 1.01 | S. cerevisiae deletion strains, locus YJR043C, strain POL32, active compounds read low 1.01 | S. cerevisiae deletion strains, locus YJR075W, strain HOC1, active compounds read low 1.01 | S. cerevisiae deletion strains, locus YKL009W, strain mrt4, active compounds read low 0.972 | S. cerevisiae deletion strains, locus YKL068W, active compounds read low 0.991 | S. cerevisiae deletion strains, locus YKL085W, strain MDH1 (second series), active compounds read low 0.98 | S. cerevisiae deletion strains, locus YKL085W, strain MDH1, active compounds read low 0.98 | S. cerevisiae deletion strains, locus YKL190W, strain CNB1, active compounds read low 1 | S. cerevisiae deletion strains, locus YKR001C, strain vps1, active compounds read low 0.993 | S. cerevisiae deletion strains, locus YLR039C, strain RIC1, active compounds read low 1.01 | S. cerevisiae deletion strains, locus YLR058C, strain SHM2, active compounds read low 0.989 | S. cerevisiae deletion strains, locus YLR102C, strain apc9, active compounds read low 0.989 | S. cerevisiae deletion strains, locus YLR262C, strain YPT6, active compounds read low 0.997 | S. cerevisiae deletion strains, locus YLR268W, strain sec22, active compounds read low 1.01 | S. cerevisiae deletion strains, locus YLR330W, strain CHS5, active compounds read low 0.99 | S. cerevisiae deletion strains, locus YLR342W, strain FKS1 (second series), active compounds read low 0.976 | S. cerevisiae deletion strains, locus YLR371W, strain rom2, active compounds read low 0.971 | S. cerevisiae deletion strains, locus YLR418C, strain cdc73, active compounds read low 1.04 | S. cerevisiae deletion strains, locus YML016C, strain PPZ1, active compounds read low 0.991 | S. cerevisiae deletion strains, locus YML032C, strain rad52, active compounds read low 0.971 | S. cerevisiae deletion strains, locus YML124C, strain tub3, active compounds read low 0.983 | S. cerevisiae deletion strains, locus YMR078C, strain ctf18, active compounds read low 0.971 | S. cerevisiae deletion strains, locus YMR223W, strain ubp8, active compounds read low 0.968 | S. cerevisiae deletion strains, locus YMR263W, strain SAP30, active compounds read low 1.02 | S. cerevisiae deletion strains, locus YMR307W, strain GAS1, active compounds read low 0.95 | S. cerevisiae deletion strains, locus YNL067W, strain RPL9B, active compounds read low 1.02 | S. cerevisiae deletion strains, locus YNL128W, strain TEP1, active compounds read low 0.996 | S. cerevisiae deletion strains, locus YNL153C, strain GIM3, active compounds read low 1.03 | S. cerevisiae deletion strains, locus YNL233W, strain BNI4, active compounds read low 1.02 | S. cerevisiae deletion strains, locus YNL250W, strain rad50, active compounds read low 0.978 | S. cerevisiae deletion strains, locus YNL271C, strain bni1, active compounds read low 0.973 | S. cerevisiae deletion strains, locus YNL298W, strain CLA4, active compounds read low 0.982 | S. cerevisiae deletion strains, locus YNL307C, strain MCK1, active compounds read low 0.99 | S. cerevisiae deletion strains, locus YNL322C, strain KRE1, active compounds read low 0.997 | S. cerevisiae deletion strains, locus YNR052C, strain pop2, active compounds read low 0.959 | S. cerevisiae deletion strains, locus YOL006C, strain TOP1, active compounds read low 1.02 | S. cerevisiae deletion strains, locus YOL012C, strain htz1 0.931 | S. cerevisiae deletion strains, locus YOL147C, strain pex11, active compounds read low 0.983 | [4] 0.998 | S. cerevisiae deletion strains, locus YOR069W, strain VPS5, active compounds read low 0.991 | S. cerevisiae deletion strains, locus YOR136W, strain idh2, active compounds read low 0.972 | S. cerevisiae deletion strains, locus YOR144C, strain elg1, active compounds read low 0.977 | S. cerevisiae deletion strains, locus YOR184W, strain ser1, active compounds read low 0.971 | S. cerevisiae deletion strains, locus YOR316C, strain cot1, active compounds read low 0.981 | S. cerevisiae deletion strains, locus YPL055C, strain LGE1, active compounds read low 1.03 | S. cerevisiae deletion strains, locus YPL241C, strain CIN2, active compounds read low 1 | S. cerevisiae deletion strains, locus YPR119W, strain clb2, active compounds read low 0.995 | S. cerevisiae deletion strains, locus YPR141C, strain kar3, active compounds read low 0.976 | S. cerevisiae deletion strains, locus YPR163C, strain tif3, active compounds read low 0.987 | S. cerevisiae deletion strains, locus YPR167C, strain met16, active compounds read low 0.986 | S. cerevisiae deletion strains, strain wtn01, active compounds read low 1.01 | S. cerevisiae strains, strain wild type, active compounds read low 0.994
